Values joined by “and” are separate entries in the source; they are usually repeats but may differ in a detail not shown here. Equal entries are not always repeated. Active and inactive are the calls of the source. Rule as the data show it, unless noted: active = parasite load remaining mostly below about 12% (no sharp cut-off); inactive = mostly above about 10%.

Assay [1] in a line: stimulators of nuclear beta-catenin in C2C12, primary screen, imaging, WNT3A-conditioned medium, mouse C2C12, NPC library (AID 1117326; in the data active = nuclear beta-catenin stimulation mostly above about 4.2%, no sharp cut-off; inactive = mostly below about 10%). As to conditions: stronger effect = higher value.
Assay [2] is described as follows: stimulators of insulin release from INS-1E, primary screen, cell-based, 5 mM glucose, NPC library (AID 1117329;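 active = compound raises insulin release from rat beta cells at 5 mM glucose, no numeric limit stated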). As to conditions: rat INS-1E insulin secretion, at 10 µM, stronger effect = higher value.
A short description of assay [3]: growth inhibition of GSK3B-pretreated HCT116 cells – cell-based, CellTiter-Glo, 0.2 to 20 µM (AID 1117336;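 active = compounds lowering colon cancer cell viability after pretreatment blocking the GSK3B kinase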). The note with it: HCT116 viability after GSK3B inhibitor, at 20 µM, stronger effect = higher value. In general terms: ATP-based viability assays read luminescence as a measure of living cells.
A short description of assay [4]: inhibition of endothelial tube formation, primary screen, imaging, VEGF stimulated, CD31 staining, tube area, NPC library (AID 1117340;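 active = compound that reduces growth-factor-driven endothelial tube area in a mixed cell culture, no cutoff stated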). The note with it: VEGF-stimulated ADSC/ECFC co-culture, at 10 µM, stronger effect = higher value.
The nature of assay [5]: glucagon-like peptide 1 release enhancers, primary assay, NCI-H716 cell line, NPC library (AID 1117341;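 active = compound raises GLP1 secretion from the human gut endocrine cells, with no numeric limit stated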). The note with it: NCI-H716 cells, at 10 µM, stronger effect = higher value.
Assay [6] is described as follows: HCT116 colon cancer cell growth inhibition, primary screen, CellTiter-Glo luminescence, NPC library (AID 1117342;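 active = compounds that lower survival of HCT116 colon cancer cells in the luminescence readout, no numeric limit stated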). As to conditions: at 20 µM (top of the series).
The nature of assay [7]: CellTiter-Glo luminescent readout of SW480 viability loss, NPC library primary (AID 1117343;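 active = compounds that lower viability of the colon cancer cells in the luminescence readout, with no numeric limit stated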). The note with it: CellTiter-Glo luminescence; at 20 µM (top of the series) unless noted.
The nature of assay [8]: decreased DLD-1 cellular survival, CellTiter-Glo luminescent readout, NPC compound collection, primary HTS (AID 1117346;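 active = compounds that lower survival of DLD-1 colon cancer cells in the luminescence readout, no cutoff given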). As to conditions: DLD-1 viability, CellTiter-Glo luminescence; at 20 µM (top of the series).
Assay [9] in a line: differential killing of epithelial or mesenchymal cells, primary screen, imaging, PC-3E GFP, TEM4-18 mCherry, co-culture (AID 1345086;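 active = compounds killing one labelled cell type while sparing the other, by normalised counts and ratio limits, not self-fluorescent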;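 as to all read-outs here: cells exposed to compound for 72 h before imaging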;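 as to red/green cell ratio (normalised): normalised mesenchymal count divided by normalised epithelial count so high means epithelial killing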). As to conditions: imaging cell counts, at 1 µM; for red/green cell ratio (normalised): actives lie on both sides, counts scaled to control wells, 1 = unselective.
A short description of assay [10]: sensitizers of A549 cells to miR-34 induction, primary screen, imaging, A549 dox-inducible miR-34, nuclei and caspase counts (AID 1347080;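 active = compounds whose cell count with miR-34 switched on is under 0.7 times the count with it off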). The note with it: A549 miR-34 inducible, Hoechst nuclei count, 48 h.
Assay [11] has as its target NAD(+) hydrolase SARM1 (Homo sapiens) (UniProt Q6SZW1). Description: SARM1 TIR NADase inhibitors, cell lysate, NAD-Glo luminescence (AID 1508614;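 active = compound whose remaining NAD level is above about 45 nM, limit read from the data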;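 also: higher remaining NAD means stronger inhibition of SARM1 NADase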). The note with it: SAM-TIR HEK293T lysate NADase, at 1 µM, stronger effect = higher value.
A short description of assay [12]: hESC survival regulators, cell-based (AID 493140; call rule not given here;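 also: cells exposed to compounds for four days before counting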). The note with it: human embryonic stem cell survival screen; stronger effect = higher value.
Assay [13] in a line: liver-stage malaria parasite growth inhibition, primary screen, cell-based, HepG2, luciferase luminescence, HepG2 viability (AID 624349).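 Also: 100% = mean of DMSO negative control wells on the same plate.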 The note with it: P. berghei liver stage in HepG2, luciferase luminescence, concentration not given here; parasite load remaining: stronger effect = lower value; viability: measured here: HepG2 viability without parasites.
A short description of assay [14]: survival rescue of mitochondrial mutant cells in low glucose, primary screen, MELAS cybrids, Rieske KO mouse fibroblasts, CellTiter-Glo (AID 1508586;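 active = mean z-score across replicates of 1.96 or higher in either the MELAS or the Rieske mutant cell line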;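 also: z relative to plate mean and SD of compound and empty wells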).
Where [15] appears, read: measured here: epithelial PC-3E GFP cell survival.
The mark [16] stands for this setting: measured here: mesenchymal TEM4-18 mCherry cell survival.
Where [17] appears, read: stronger effect = lower value, cell number ratio, induced over uninduced.
The mark [18] stands for this setting: measured here: relative caspase fold change +Dox/-Dox.
Where [19] appears, read: measured here: total cells with miR-34 induction, stronger effect = lower value.
Where [20] appears, read: measured here: total cells without miR-34 induction.
The mark [21] stands for this setting: MELAS cybrid survival, CellTiter-Glo 48 h, stronger effect = higher value.
The mark [22] stands for this setting: Rieske KO mouse fibroblast survival, CellTiter-Glo 72 h.

Sequence of NAD(+) hydrolase SARM1 (Homo sapiens) (Q6SZW1 whole entry, looked up): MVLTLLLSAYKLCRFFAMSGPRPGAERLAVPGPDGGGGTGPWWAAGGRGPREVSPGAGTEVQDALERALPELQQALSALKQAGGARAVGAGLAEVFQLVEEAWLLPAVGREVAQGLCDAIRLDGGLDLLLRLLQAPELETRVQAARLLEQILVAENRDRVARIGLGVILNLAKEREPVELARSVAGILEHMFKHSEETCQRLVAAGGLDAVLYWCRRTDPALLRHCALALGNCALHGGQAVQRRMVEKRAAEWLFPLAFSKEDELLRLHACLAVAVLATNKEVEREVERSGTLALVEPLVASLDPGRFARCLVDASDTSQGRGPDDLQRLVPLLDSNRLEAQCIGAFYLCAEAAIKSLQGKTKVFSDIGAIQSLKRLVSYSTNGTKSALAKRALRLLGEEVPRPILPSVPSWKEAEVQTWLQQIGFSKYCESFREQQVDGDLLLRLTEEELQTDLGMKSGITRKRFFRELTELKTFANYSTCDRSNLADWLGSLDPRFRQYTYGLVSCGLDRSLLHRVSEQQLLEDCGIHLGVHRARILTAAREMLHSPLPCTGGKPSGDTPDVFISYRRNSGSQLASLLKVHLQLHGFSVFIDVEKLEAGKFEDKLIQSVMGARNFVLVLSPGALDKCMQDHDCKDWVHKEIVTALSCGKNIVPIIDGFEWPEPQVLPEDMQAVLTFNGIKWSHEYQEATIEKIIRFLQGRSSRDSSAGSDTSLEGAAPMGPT

Consider `O=c1[nH]c(=O)c2ccccc2o1`, for which the nuclear beta-catenin stimulation was 0.9% (inactive) in assay [1] (at 10 µM) and 0.3% in assay [1] (stimulation, at 2 µM). Further, the insulin secretion stimulation in assay [2] is -1.9% (inactive). Besides, the viability decrease in assay [3] is -6.75% (inactive). Moreover, the tube area decrease in assay [4] was 10.2% (inactive). In assay [5], the GLP1 secretion stimulation is 0.9% (inactive). Also, the inhibition of viability in assay [6] is -33.3% (inactive). The viability decrease (inhibition) in [7] was 102% (active); in [8], -5.5% (inactive). In addition, in assay [9], the red/green cell ratio (normalised) was 0.79 (inactive). Besides, the normalised cell number in assay [9] (setting [15]) came to 1.11; in assay [9] (setting [16]), 0.88. In addition, the values for the fold change in [10] (setting [17]) and in assay [10] (setting [18]) were 0.86 (inactive) and 0.838, respectively. Further, the cell count in assay [10] (setting [19]) came to 8540; in assay [10] (setting [20]) it was 9930. In addition, in assay [11], the remaining NAD is 10 nM (inactive).

By viability is commonly meant a read-out of living cells in per cent, often relative to untreated cells. Turning to `CC(=O)N[C@@H](CC(C)C)C(=O)O`, the survival in assay [12] is 3.17 (inactive). Also, the parasite load remaining in [13] was 73.5% (inactive) and 218% (inactive). Also, the viability in assay [13] was 98.8% and 70.6%. Further, the nuclear beta-catenin stimulation was 0% (inactive) in assay [1] (at 10 µM) and 1.3% in assay [1] (stimulation, at 2 µM). For the same molecule, the insulin secretion stimulation in [2] is -1% (inactive). For the same molecule, the viability decrease in assay [3] is -27.2% (inactive). The tube area decrease in assay [4] was -4.7% (inactive). For the same molecule, in [5], the GLP1 secretion stimulation is -1.9% (inactive). Also, in assay [6], the inhibition of viability is -7.5% (inactive). Besides, the viability decrease (inhibition) in assay [7] was 28% (inactive); in assay [8], -12.9% (inactive). For the same molecule, in assay [9], the red/green cell ratio (normalised) is 0.81 (inactive). Also, the normalised cell number stood at 1.12 in assay [9] (setting [15]) and 0.91 in assay [9] (setting [16]). The fold change in [10] (setting [17]) is 0.893 (inactive); in assay [10] (setting [18]) it was 1.09. Moreover, the cell count turned out to be 9170 in assay [10] (setting [19]) and 10300 in assay [10] (setting [20]). Besides, the z-score in assay [14] (setting [21]) is 0.637 (inactive); in [14] (setting [22]), -0.175.

Regarding `CCCCCCC[N+](CC)(CC)CCCCc1ccc(Cl)cc1`, the survival in assay [12] is 0.5 (inactive). In addition, in [13], the parasite load remaining was 34.3% (inactive) and 96.8% (inactive). For the same molecule, the viability in [13] is 48.5% and 90.6%. Moreover, the nuclear beta-catenin stimulation in [1] (at 10 µM) is 1.5% (inactive); in [1] (stimulation, at 2 µM), 0.5%. Moreover, the insulin secretion stimulation in assay [2] is 1% (inactive). Moreover, the viability decrease in assay [3] was 95.1% (active). The tube area decrease in assay [4] was 83.4% (active). Also, the GLP1 secretion stimulation in assay [5] was 7.2% (inactive). For the same molecule, in assay [6], the inhibition of viability was 79.1% (active). Further, the viability decrease (inhibition) in [7] is 60.9% (active); in assay [8], 75.4% (active). Moreover, in assay [9], the red/green cell ratio (normalised) was 0.92 (inactive). The values for the normalised cell number in assay [9] (setting [15]) and in assay [9] (setting [16]) were 0.97 and 0.89, respectively. The fold change in assay [10] (setting [17]) is 0.718 (inactive); in [10] (setting [18]), 1.54. Further, the cell count in [10] (setting [19]) was 6720; in [10] (setting [20]), 9350. Besides, the z-score was -3 (inactive) in assay [14] (setting [21]) and -0.71 in [14] (setting [22]).

Consider `CC(=O)Nc1c(I)c(NC(C)=O)c(I)c(C(=O)O)c1I`, for which the parasite load remaining in assay [13] is 58.9% (inactive). In addition, the viability in [13] stood at 109%. In addition, the nuclear beta-catenin stimulation in [1] (at 10 µM) is 1.6% (inactive); in [1] (stimulation, at 2 µM), 7.7%. In addition, the insulin secretion stimulation in [2] was 1.5% (inactive). Further, the viability decrease in assay [3] is 2.3% (inactive). Moreover, in assay [4], the tube area decrease was -9.3% (inactive). Further, the GLP1 secretion stimulation in [5] is 4.3% (inactive). The inhibition of viability in assay [6] was 2% (inactive). The viability decrease (inhibition) in assay [7] was -30.8% (inactive); in assay [8], -0.9% (inactive). In assay [9], the red/green cell ratio (normalised) was 1.17 (inactive). Also, the normalised cell number in assay [9] (setting [15]) worked out at 1.02; in [9] (setting [16]) it was 1.19. Further, the fold change was 0.866 (inactive) in [10] (setting [17]) and 2.21 in assay [10] (setting [18]). Moreover, the cell count came to 11200 in [10] (setting [19]) and 13000 in assay [10] (setting [20]). In addition, the results for the z-score in [14] (setting [21]) and in assay [14] (setting [22]) were 0.0135 (inactive) and 0.624, respectively. The remaining NAD in assay [11] was 10 nM (inactive).

The record behind these values is PubChem BioAssay.
